For one test, the target named is Albumin (Bos taurus) (UniProt P02769). Put plainly: bovine serum albumin binders on microarray, profiling panel, artefact control for SMM control protein annotation, biochemical, small-molecule microarray, Alexa647 label, 635/667 nm fluorescence (AID 1118).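 Further: score merges 667 nm emission intensity and signal-to-noise per printed compound spot.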 The settings on record: BSA-A647 binding, fluorescence 635 nm, higher = more signal.
The nature of test [1]: small-molecule microarray binders of probe aXIP, primary screen, biochemical, NeuroSMM set, 635/667 nm fluorescence (AID 1119).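 Further: probe is the protein aXip251-270 applied at 1 µg/mL to compound-printed slides; binding of probe to printed compounds measured as 667 nm fluorescence plus signal to noise.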 The settings on record: higher = more signal, called active from +8 up or from −8 down.
Test [2] is described as follows: small-molecule binders of probe aNOTCH3, primary screen, biochemical, small-molecule microarray, 635/667 nm fluorescence (AID 1120).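 Further: probe is a biotin-tagged antibody raised against NOTCH3 rather than NOTCH3 protein; score merges spot fluorescence near 667 nm with spot signal to noise.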 The conditions noted are these: higher = more signal.
The nature of test [3]: small-molecule binders of probe aNOTCH2, primary screen, biochemical, small-molecule microarray, 635/667 nm fluorescence (AID 1121).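 Further: score merges feature fluorescence read at 667 nm with its signal to noise.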 The conditions noted are these: higher = more signal.
Test [4] addresses Carbonic anhydrase 2 (Homo sapiens) (UniProt P00918). Put plainly: CAII small-molecule binders, profiling panel, biochemical, small-molecule microarray, Alexa647-labelled CAII (AID 1122). The conditions noted are these: CAII-A647 binding fluorescence, higher = more signal.
The nature of test [5]: COS7 lysate on small-molecule microarray, probe aHis, 635 nm (AID 1123).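 Further: z-score combines 667nm fluorescence intensity with signal-to-noise per printed compound spot.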 The settings on record: COS7 cell lysate, fluorescence, higher = more signal.
A short description of test [6]: compound binding in COS7 lysate, probe aLAP1, primary screen, cell lysate, small-molecule microarray (AID 1124).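 Further: lysate comes from COS7 cells expressing LAP1 and is applied at 0.3 µg/mL; score merges spot fluorescence near 667 nm with signal-to-noise over triplicate slides.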 The conditions noted are these: probe aLAP1, fluorescence, higher = more signal.
The next test has as its system Sam68 (KHDRBS1). The test can be described thus: Sam68 small-molecule binders, primary screen, biochemical, small-molecule microarray, 635 nm fluorescence (AID 1125).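 Further: score merges 667 nm channel intensity with signal to noise over triplicate slides.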 The settings on record: small-molecule microarray binding, higher = more signal.
Test [7] deals with Chordin-like protein 2 (CHRDL2). The test can be described thus: CHRDL2 small-molecule binders, primary screen, biochemical, small-molecule microarray, 635 nm fluorescence (AID 1126).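 Further: printed compound slides probed with Chrdl2 protein at 4 µg/mL for 1 h at 4 C; score merges 667 nm emission intensity with signal to noise over three replicate slides.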 The conditions noted are these: small-molecule microarray binding, fluorescence 635 nm; higher = more signal.
The target of test [8] is Concanavalin-A (Canavalia ensiformis) (UniProt P02866). The test can be described thus: ConA small-molecule binders, primary screen, artefact control for SMM control protein annotation, biochemical, small-molecule microarray, Alexa647 label, 635 nm (AID 1127).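 Further: z combines 667 nm emission intensity with signal-to-noise across three replicate slides.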 The conditions noted are these: ConA-A647 binding fluorescence, higher = more signal.

Among the data in PubChem BioAssay are composite z-score and composite Z-score values, retold here.

Molecules are shown by their SMILES. Activity calls are given as the source filed them.

Chain of Concanavalin-A (Canavalia ensiformis) (P02866 whole entry, looked up): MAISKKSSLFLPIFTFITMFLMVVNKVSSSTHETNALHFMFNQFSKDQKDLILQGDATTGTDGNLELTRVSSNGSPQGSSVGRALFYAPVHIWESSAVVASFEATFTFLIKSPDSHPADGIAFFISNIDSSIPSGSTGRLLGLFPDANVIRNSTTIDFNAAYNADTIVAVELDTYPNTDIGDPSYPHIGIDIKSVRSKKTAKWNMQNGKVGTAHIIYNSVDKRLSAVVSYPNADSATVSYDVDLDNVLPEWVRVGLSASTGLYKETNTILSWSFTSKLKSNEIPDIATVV
Chain of Albumin (Bos taurus) (P02769 whole entry, looked up): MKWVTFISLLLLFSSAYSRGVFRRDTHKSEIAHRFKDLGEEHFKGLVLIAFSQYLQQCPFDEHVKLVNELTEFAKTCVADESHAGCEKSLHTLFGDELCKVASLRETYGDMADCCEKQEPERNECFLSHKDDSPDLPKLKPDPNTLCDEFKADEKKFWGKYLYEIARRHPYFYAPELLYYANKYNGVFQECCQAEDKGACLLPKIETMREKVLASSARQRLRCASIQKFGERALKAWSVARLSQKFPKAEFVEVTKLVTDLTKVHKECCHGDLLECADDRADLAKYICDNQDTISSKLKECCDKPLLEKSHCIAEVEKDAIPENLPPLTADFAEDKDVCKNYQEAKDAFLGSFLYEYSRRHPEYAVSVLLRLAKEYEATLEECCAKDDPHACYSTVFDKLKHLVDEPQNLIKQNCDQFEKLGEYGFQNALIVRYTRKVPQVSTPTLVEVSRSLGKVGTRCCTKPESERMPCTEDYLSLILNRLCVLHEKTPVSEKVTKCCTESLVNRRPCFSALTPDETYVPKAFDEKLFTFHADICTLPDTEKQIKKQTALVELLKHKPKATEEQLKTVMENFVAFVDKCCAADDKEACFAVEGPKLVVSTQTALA

Consider `COC(=O)[C@H](Cc1ccccc1)N1CC(C)(OC)O[C@@H](Cc2ccccc2)[C@H]1/C=C/C1CC1` (stereo not given in full), for which the composite z-score with Albumin (Bos taurus) is -0.266; in test [2], -0.165; in [3], -0.108; in test [4] it was 0.348; in [5], 0.763; in test [6], 0.106. Besides, the composite z-score with Sam68 (KHDRBS1) was 0.417; in [7], -0.359; in test [8], 0.371. The composite Z-score in test [1] is 0.571 (inactive).

In the case of `COC(=O)[C@@]1(Cc2ccc(F)cc2)[C@H]2c3cc(C(=O)N4CCCC4)n(Cc4ccc(C(F)(F)F)nc4)c3C[C@H]2CN1C(=O)c1ccccc1`, the composite z-score with Albumin (Bos taurus) is 1.05; in test [2] it was 0.522; in [3], -0.0013; in test [4] it was 0.579; in [5] it was 3.01; in test [6] it was 0.4. The figures for the composite z-score (in the test on Sam68 (KHDRBS1); in test [7]; in test [8]) were 1.23, -1.41 and 0.962, respectively. Besides, the composite Z-score in test [1] is 0.136 (inactive).

Turning to `CO[C@H]1O[C@H](CO)[C@@H](OC(=O)Nc2cccc(F)c2)[C@H](OC(=O)Nc2ccc3c(c2)OCO3)[C@@H]1OC(=O)Nc1ccc2c(c1)OCO2`, the composite z-score with Albumin (Bos taurus) was 0.364; in [2] it was 0.15; in [3] it was -0.0247; in test [4] it was 0.753; in [5], 1.64; in test [6], 0.678. Further, the results for the composite z-score (in the test on Sam68 (KHDRBS1); in test [7]; in test [8]) were 1.32, 0.149 and 0.708, respectively. For the same molecule, the composite Z-score in [1] is 0.942 (inactive).

`C=C(CCCC)C(=O)CC[C@@H](OC(C)=O)c1ccc(OCCO)cc1`: the composite z-score was -0.267 with Albumin (Bos taurus); 0.15 in test [2]; -0.117 in test [3]; 0.628 in test [4]; 0.143 in [5]; 1.21 in test [6]. The composite z-score in the test on Sam68 (KHDRBS1) is -0.135; in test [7], 0.523; in [8], 0.397. Further, the composite Z-score in test [1] is 3.19 (inactive).

Take `C[C@]1(C(=O)NC2CC2)c2ccccc2C(=O)N(Cc2cc(F)cc(C(F)(F)F)c2)[C@H]1c1ccc(CO)cc1`: the composite z-score with Albumin (Bos taurus) was -0.1; in [2], -0.368; in test [3], -0.164; in [4] it was 0.759; in [5], 2.23; in test [6] it was 0.522. In addition, the composite z-score with Sam68 (KHDRBS1) was -0.0456; in test [7] it was -1.61; in [8], -0.0372. In test [1], the composite Z-score is 0.004 (inactive).

In the case of `C[C@]12C(=O)N(CCO)[C@@H]3C(=O)N(c4ccc(Cl)cc4)CC=CC31O[C@@H]1/C=C\CCCOC(=O)C12` (stereo not given in full), the composite z-score is 0.575 with Albumin (Bos taurus); -0.183 in test [2]; -0.0798 in test [3]; 0.883 in test [4]; -0.485 in test [5]; -0.0785 in test [6]. Also, the composite z-score is -0.0284 in the test with Sam68 (KHDRBS1), -1.62 in [7] and -0.263 in [8]. Moreover, in test [1], the composite Z-score was 0.0414 (inactive).

In the case of `CN(C)CCCCCCNC(=O)[C@@H]1C[C@@H]2C(=O)N[C@@H](CCCC[N+](C)(C)C)C(=O)N2[C@@H]1c1cccc(OCCO)c1`, the composite z-score with Albumin (Bos taurus) was 0.792; in test [2] it was -0.155; in test [3], -0.0495; in [4], 0.321; in test [5] it was 0.617; in [6] it was 0.98. The composite z-score with Sam68 (KHDRBS1) is -0.311; in test [7] it was -0.0783; in test [8], 0.566. Besides, the composite Z-score in test [1] is 1.88 (inactive).

As to `COc1ccc([Si](C)(C)[C@H]2[C@H](CC(=O)N3CCC[C@H]3CO)O[C@@]3(C(=O)N(Cc4cccc(N5CCCCC5=O)c4)c4ccccc43)[C@@H]2C)cc1`, the composite z-score with Albumin (Bos taurus) was 0.342; in [2], -0.318; in test [3], -0.161; in test [4], 0.462; in test [5] it was 1.83; in test [6], 0.648. For the same molecule, the composite z-score amounted to 1.31 in the test on Sam68 (KHDRBS1), 1.19 in [7] and 1.13 in test [8]. Also, the composite Z-score in test [1] is 0.433 (inactive).

Turning to `[N-]=[N+]=NCc1ccccc1[C@H]1OC(c2ccc(OCCCO)cc2)=N[C@@]1(Cc1ccccc1N=[N+]=[N-])C(N)=O`, the composite z-score with Albumin (Bos taurus) was 0.884; in [2], 0.339; in test [3] it was -0.229; in test [4], 0.743; in [5] it was 2.72; in test [6], -0.182. Moreover, the figures for the composite z-score (with Sam68 (KHDRBS1); in [7]; in test [8]) were 1.27, -0.0265 and 1.08, respectively. Also, the composite Z-score in test [1] was 0.385 (inactive).

On to `C=C(CCCC)/C(=C/C[C@@H](OC(C)=O)c1ccc(OCCO)cc1)c1cc(C(=O)OC)ccc1OC`, for which the composite z-score with Albumin (Bos taurus) is -0.526; in test [2], -0.0377; in test [3] it was -0.092; in test [4], 0.721; in test [5] it was 1.55; in test [6] it was 0.155. Also, the results for the composite z-score (with Sam68 (KHDRBS1); in test [7]; in test [8]) were 1.2, -0.362 and 0.787, respectively. Besides, in test [1], the composite Z-score is 0.0578 (inactive).

On to `COC(=O)[C@@]1(Cc2ccccc2)[C@H]2c3cc(C(=O)N(C)C)n(Cc4ccc(Cl)c(C(F)(F)F)c4)c3C[C@H]2CN1C(=O)c1ccccc1`, for which the composite z-score is 0.811 in the test with Albumin (Bos taurus); 0.745 in test [2]; 0.445 in test [3]; 0.668 in test [4]; 1.9 in [5]; 0.402 in test [6]. In addition, the composite z-score was 1.2 in the test on Sam68 (KHDRBS1), -0.123 in test [7] and 0.95 in test [8]. The composite Z-score in test [1] was -0.215 (inactive).

On to `COCCOC(=O)N1C(=O)[C@@]2(c3cc(C#CCCO)ccc31)[C@H](c1ccc(O)cc1)N1[C@H](c3ccccc3)[C@H](c3ccccc3)OC(=O)[C@H]1[C@@H]2C(=O)NC[C@H](O)c1ccccc1`, for which the composite z-score in the test with Albumin (Bos taurus) was 0.417; in test [2], -0.0105; in test [3], -0.0858; in test [4] it was 0.529; in test [5], 1.89; in test [6] it was 1.08. Moreover, the composite z-score with Sam68 (KHDRBS1) was found to be 1.29; in test [7], 0.181; in [8], 0.613. Also, the composite Z-score in test [1] was 0.406 (inactive).

For `[N-]=[N+]=Nc1ccccc1C[C@@]1(C(=O)NCC(O)CO)N=C(c2ccc(OCCCO)cc2)O[C@@H]1c1ccccc1N=[N+]=[N-]` (stereo not given in full), the composite z-score with Albumin (Bos taurus) stood at 0.874; in test [2], 0.204; in [3], 0.0124; in [4] it was 0.78; in test [5], 2.25; in test [6], 1.26. Besides, the composite z-score in the test with Sam68 (KHDRBS1) was 1.12; in test [7], -0.802; in test [8], 0.902. In addition, the composite Z-score in test [1] is -0.213 (inactive).

Turning to `O=C1c2ccccc2[C@](Cc2ccccc2I)(C(=O)NCCN2CCOCC2)[C@H](c2ccc(CO)cc2)N1Cc1ccccc1C(F)(F)F`, the composite z-score was 0.543 in the test with Albumin (Bos taurus); -0.0014 in test [2]; -0.0771 in test [3]; 0.594 in test [4]; 2.09 in test [5]; 0.329 in [6]. Moreover, the results for the composite z-score (in the test with Sam68 (KHDRBS1); in test [7]; in test [8]) were 1.29, -0.408 and 1.13, respectively. The composite Z-score in [1] is -0.0238 (inactive).

Consider `CC(C)N1C(=O)[C@@]2(Cc3ccccc31)c1ccccc1C(=O)N(Cc1ccccc1)[C@H]2c1ccc(CO)cc1`, for which the composite z-score was -0.103 with Albumin (Bos taurus); -0.118 in test [2]; -0.205 in test [3]; -0.224 in test [4]; 0.0227 in [5]; 1.79 in test [6]. Moreover, the composite z-score in the test on Sam68 (KHDRBS1) was 0.316; in test [7], 0.702; in [8] it was -0.0679. Also, the composite Z-score in test [1] is -0.289 (inactive).

Consider `CCCC1(C(=O)OC)C=C2C(=C(C(C)C)C(=O)C2C)CN1` (stereo not given), for which the composite z-score in the test with Albumin (Bos taurus) is 0.844; in test [2] it was -0.0288; in test [3] it was 0.0788; in [4] it was 0.0703; in [5], 0.614; in test [6], 0.976. The composite z-score in the test on Sam68 (KHDRBS1) is -1.36; in test [7], -0.454; in test [8], -0.981. For the same molecule, the composite Z-score in test [1] is 0.382 (inactive).

With `CC(C)(C)OC(=O)CC[C@]1(C(N)=O)N=C(c2ccc(OCCCO)cc2)O[C@H]1c1ccccc1N=[N+]=[N-]`, the composite z-score with Albumin (Bos taurus) was 0.426; in test [2], 0.156; in test [3] it was -0.084; in [4], 0.791; in test [5], 1.61; in [6], 0.242. In addition, the composite z-score with Sam68 (KHDRBS1) was 0.522; in test [7], -0.416; in test [8] it was 0.741. The composite Z-score in [1] is 0.59 (inactive).
